Screening results deposited in PubChem by The Scripps Research Institute Molecular Screening Center.
Compounds with a hit are over-represented: about 0.84% of the library has one in this group of screens.
SRC2 TRFRET art: TR-FRET signal artefacts, primary screen, artefact control for PPARgamma SRC-2 agonist project, biochemical; TR-FRET ratio at 8 µM; TR-FRET artefact counter-screen; active compounds read high; 200,000 tested, 0.4% active; in the data active = TR-FRET ratio above about 2000
PPARg SRC1 recr: PPARgamma agonists recruiting SRC-1 coactivator, primary screen, biochemical | Peroxisome proliferator-activated receptor gamma (Homo sapiens), P37231 | PPARgamma-SRC-1 coactivator recruitment biochemical assay | activation, % at 8 µM | 200,000 tested, 0.41% active; in the data active = activation above about 19%
PPARg SRC-2 ag: agonists of PPARg-SRC-2 recruitment, primary screen, biochemical, HTS; Peroxisome proliferator-activated receptor gamma (Homo sapiens), P37231; PPARgamma LBD-SRC-2 recruitment; activation, % at 8 µM; 200,000 tested, 0.34% active; AID 1032, 2008
PPARg SRC-3 ag: PPARgamma agonists recruiting SRC-3 coactivator, primary screen, biochemical | biochemical PPARgamma/SRC-3 coactivator recruitment assay | activation, % at 8 µM | 200,000 tested, 0.26% active | AID 731, 2007; in the data active = activation above about 23%
SRC3 TRFRET art: TR-FRET detection interference compounds, artefact control for PPARgamma SRC-3 recruitment agonists, biochemical, TR-FRET ratio; TR-FRET artefact counter-screen, PPARgamma/SRC-3 format; active compounds read high; TR-FRET ratio at 8 µM; 99,000 tested, 0.39% active; AID 1048, 2008; in the data active = TR-FRET ratio above about 2000
SRC1 TRFRET art: TR-FRET detection interference compounds, primary screen, artefact control for PPARgamma SRC-1 recruitment agonists, biochemical, TR-FRET emission ratio; TR-FRET detection artefact counter-screen; active compounds read high; TR-FRET ratio at 8 µM; 99,000 tested, 0.34% active; AID 1051, 2008; in the data active = TR-FRET ratio above about 2300
PPARg SRC2 conf: agonists of PPARgamma SRC-2 coactivator recruitment, confirmation, biochemical, HTS; shares compounds with PPARg SRC-3 ag; biochemical SRC-2 recruitment by PPARgamma; activation, % at 8 µM; 790 tested, 52% active
PPARg SRC1 conf: PPARgamma agonists recruiting SRC-1 coactivator, confirmation, biochemical. 790 tested, 43% active. shares compounds with PPARg SRC-3 ag. activation, % at 8 µM. PPARgamma–SRC-1 coactivator recruitment biochemical assay; in the data active = activation above about 20%
PPARg SRC3 ag: PPARgamma-driven SRC-3 coactivator recruitment agonists, confirmation, biochemical. shares compounds with PPARg SRC-3 ag. biochemical PPARgamma-SRC-3 coactivator recruitment, agonist mode. activation, % at 8 µM. 790 tested, 29% active. AID 1301, 2008; in the data active = activation above about 24%
Numbers stand for hits; . = inactive; / = no result given. Cut-off read from the data, not from the text of the source, unless noted: active = activation above about 22%; inactive = the rest.

SMILES	SRC2 TRFRET art	PPARg SRC1 recr	PPARg SRC-2 ag	PPARg SRC-3 ag	SRC3 TRFRET art	SRC1 TRFRET art	PPARg SRC2 conf	PPARg SRC1 conf	PPARg SRC3 ag
Cc1onc(-c2c(F)cccc2Cl)c1C(=O)Nc1nnc(-c2ccccc2)s1	.	.	.	26.2	/	/	26.1	24.5	.
O=C(Nc1nc(-c2cccs2)c(C(=O)C(F)(F)F)s1)c1ccco1	3022	41	61	37	3363	3540	37	22	25
CC(=O)c1cnc(-c2ccccc2Cl)s1	.	22	.	.	.	.	.	.	.
CCOC(=O)c1c(NC(=O)c2nn(C)cc2[N+](=O)[O-])sc(C)c1C	.	.	.	.	.	.	/	/	/
O=c1[nH]c(SCc2ccc(Cl)cc2)nc2ccsc12	.	.	.	.	.	.	/	/	/
Cn1c(-c2sc3cc(C(F)(F)F)cnc3c2-c2cccs2)n[nH]c1=S	2200	.	30	.	2332	2475	46	41	29
Cc1cc(NS(=O)(=O)c2ccc(Br)s2)no1	.	.	.	.	/	/	/	/	/
O=C(C1=C(O)C(=O)N(CC2CCCO2)C1c1cccnc1)c1ccco1 (stereo not drawn)	.	.	.	.	/	/	/	/	/
COc1ccc2c(c1)oc(=O)c1c3ccccc3[nH]c21	3710	48	56	41	3944	4961	44	33	27
COc1ccc([N+](=O)[O-])cc1NC(=O)c1ccco1	.	.	.	.	.	.	/	/	/
N#Cc1cc2ccccc2nc1SCc1cccnc1	.	.	.	.	.	.	/	/	/
N#Cc1c(Cl)nc(SCc2ccccc2)nc1-c1ccccc1	2883	59	67	70	/	/	80	65	54
C/C(Cn1cnc([N+](=O)[O-])n1)=N/NC(=O)COc1c(Cl)cc(Cl)cc1Cl	.	.	.	.	.	.	/	/	/
COc1ccc(C(=O)c2c[nH]c(C(=O)N=CN(C)C)c2)cc1	.	.	.	.	.	.	/	/	/
O=C(COC(=O)[C@@H]1CCCN1C(=O)c1cccs1)Nc1ccc(F)cc1[N+](=O)[O-]	.	.	.	.	.	.	/	/	/
COc1ccc(-c2c3c(nc4sc(C(=O)Nc5ccccc5)c(N)c24)CCC3)cc1	.	.	26	27	/	/	33	20	.
CC(=O)Nc1ccc(S(=O)(=O)NCc2ccc3c(c2)cc(C)n3C)cc1	.	.	.	.	/	/	/	/	/
CCS(=O)(=O)Nc1ccc(-c2nnc(SCC(=O)c3ccc(NC(C)=O)c(OC)c3)o2)cc1	.	31	.	57	/	/	.	.	.
O=C(Nc1ccc(F)cc1F)c1csc(-c2ccncc2)n1	.	.	.	.	.	.	/	/	/
O=C(C1=C(O)C(=O)N(Cc2ccco2)C1c1cccnc1)c1cc2ccccc2o1 (stereo not drawn)	2097	33	34	50	/	/	.	.	.
N#CCCN(C(=O)COc1ccc(F)cc1Br)c1ccccc1F	.	.	.	.	.	.	/	/	/
Cc1ccc(S(=O)(=O)c2nc(-c3cccs3)oc2SCC(N)=O)cc1	.	.	31	.	/	/	32	32	.
N#Cc1c(-c2ccco2)nc(SCC(=O)Nc2ccc(S(N)(=O)=O)cc2)[nH]c1=O	.	.	.	.	/	/	/	/	/
COc1cc(C(=O)NCCC(C)C)ccc1OCc1ccc(Cl)cc1Cl	.	48.0	.	46.5	.	.	.	45.4	38.1
CCn1c(=S)[nH]c2c(c1=O)C(C)(C)Cc1ccccc1-2	2673	44	33	28	2752	3374	36	23	25
